Data as given in PubChem BioAssay (NCI).
Compounds without any hit were thinned out: in the full panel of roughly 79,000, 15% have a hit. Unmarked numbers belong to inactive results. Calls of active or inactive are those of the source. No stated cut-off is given here; in the data, active means growth inhibition above about 70%; inactive means the rest.

Legend:
[1] = NCI Yeast Anticancer Drug Screen. Data for the rad50 strain (AID 155);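 further: 0% = growth of vehicle-only cultures of the same strain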; conditions: S. cerevisiae rad50 strain growth inhibition, hits give high values
Procedure, shortened: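 Yeast carrying a defined DNA repair defect were exposed to test compounds, and growth was compared with vehicle-treated controls to give percent inhibition.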

[2] = NCI Yeast Anticancer Drug Screen. Data for the mec2-1 strain (AID 157); conditions: S. cerevisiae mec2-1 strain, hits give high values
Procedure, shortened: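 mec2-1 yeast strain, carrying an alteration in DNA damage repair or cell cycle control, was exposed to compounds; growth inhibition was measured relative to vehicle-treated controls.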

[3] = NCI Yeast Anticancer Drug Screen. Data for the sgs1 mgt1 strain (AID 161);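 further: 0% = growth of cultures given vehicle only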; conditions: S. cerevisiae sgs1 mgt1 strain, hits give high values
Procedure, shortened: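 Compounds are added to genetically altered yeast, and growth is compared with cultures given vehicle alone to give percent inhibition.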

[4] = NCI Yeast Anticancer Drug Screen. Data for the cln2 rad14 strain (AID 165);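 further: 0% = growth equal to vehicle treated cultures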; conditions: S. cerevisiae cln2 rad14 strain, hits give high values
Procedure, shortened: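 Yeast carrying cln2 and rad14 alterations (cell cycle control and DNA damage repair) were exposed to compounds. Growth inhibition was measured against vehicle-treated controls.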

[5] = NCI Yeast Anticancer Drug Screen. Data for the bub3 strain (AID 167); conditions: S. cerevisiae bub3 mutant strain, hits give high values
Procedure, shortened: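 Compounds were applied to a genetically altered yeast strain carrying a cell-cycle control defect. Growth inhibition was scored against vehicle-treated controls.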

[6] = NCI Yeast Anticancer Drug Screen. Data for the mlh1 rad18 strain (AID 175); conditions: S. cerevisiae mlh1 rad18 strain growth inhibition, hits give high values
Procedure, shortened: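 Growth inhibition of the yeast strain was measured after compound exposure and expressed relative to vehicle-treated controls. The strain carries defined defects in DNA damage repair.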

[7] = at 5.0 µM (retest, dose inferred, filed as 0.5)
[8] = at 50.0 µM (retest, dose inferred, filed as 5.0)

SMILES | growth inhibition [1, 7] | growth inhibition [1, 8] | growth inhibition ([1]; at 50.0 µM) | growth inhibition [2, 7] | growth inhibition [2, 8] | growth inhibition ([2]; at 50.0 µM) | growth inhibition [3, 7] | growth inhibition [3, 8] | growth inhibition ([3]; at 50.0 µM) | growth inhibition [4, 7] | growth inhibition [4, 8] | growth inhibition ([4]; at 50.0 µM) | growth inhibition [5, 7] | growth inhibition [5, 8] | growth inhibition ([5]; at 50.0 µM) | growth inhibition [6, 7] | growth inhibition [6, 8] | growth inhibition ([6]; at 50.0 µM)
COC12C=CC(CC1)C1=C2C(=O)c2nc(C)c(C)nc2C1=O (configuration not stated) | -1% | 27% | 30.8% | 9% | 20% | 7.5% | -1% | 39% | 33.6% | 21% | 3% | 20.8% | 5% | 8% | 20.8% | 12% | 52% | 34.2%
CCOC(=S)SSC(=S)NCCNC(=S)SSC(=S)OCC | 9% | 40% | 70.7% (active) | 4% | 72% (active) | 36.5% | 13% | 86% (active) | 79.8% (active) | -1% | 30% | 73.1% (active) | 4% | 91% (active) | 2.55% | 11% | 78% (active) | 76.4% (active)
COc1ccccc1C(C)c1ccc2ccccc2c1C(=O)O (configuration not stated) | 11% | 91% (active) | 94.6% (active) | 2% | 93% (active) | 94% (active) | 1% | 90% (active) | 95% (active) | 7% | 93% (active) | 96.1% (active) | -6% | 87% (active) | 93.4% (active) | 2% | 94% (active) | 96% (active)
Nc1nc(-c2cccnc2)nc(N)c1N=O | 7% | 82% (active) | 61.4% | 15% | 79% (active) | 79.2% (active) | 15% | 88% (active) | 70.6% (active) | 1% | 90% (active) | 66.5% | 36% | 92% (active) | 91.1% (active) | 25% | 94% (active) | 79.1% (active)
c1ccc(CN(CCCOc2ccccc2)Cc2ccccc2)cc1 | 2% | 25% | 56.4% | -4% | 53% | 29.9% | 5% | 85% (active) | 76.5% (active) | 3% | 15% | 72.3% (active) | 15% | 71% (active) | 79.8% (active) | 25% | 77% (active) | 80.5% (active)
CC(C)(CN1CCCCC1)C(=O)CC(SCCS(=O)(=O)O)c1ccc(Cl)c(Cl)c1 (configuration not stated) | 62% | 97% (active) | 95.8% (active) | 33% | 97% (active) | 94% (active) | 33% | 95% (active) | 97.4% (active) | 38% | 98% (active) | 88.2% (active) | 58% | 99% (active) | 98% (active) | 41% | 97% (active) | 97% (active)
CCCCCCCCCCCCCCCCCC1=NCCN1 | 6% | 98% (active) | 54% | -4% | 98% (active) | 99.3% (active) | 1% | 98% (active) | 42% | 1% | 99% (active) | 98% (active) | 8% | 98% (active) | 99.3% (active) | -1% | 97% (active) | 99.2% (active)
Cc1[nH]c2ccccc2c1C1=CC2(C)Nc3ccccc3C2C(C)(C)C1 (configuration not stated) | -4% | 26% | 90.2% (active) | 2% | -1% | 93.8% (active) | -4% | 23% | 92.3% (active) | 2% | -4% | 93.5% (active) | 10% | 79% (active) | 94.8% (active) | -1% | 28% | 94.7% (active)
CN1CC[C@@H](c2ccccc2)[C@@H](O)C1 | 0% | -11% | 6.3% | 4% | -4% | 12% | 2% | -10% | 49.1% | -3% | -11% | -1.15% | 0% | -3% | 3.5% | -1% | -29% | 9.55%
CC(=O)C1CCC2C1(C)CC1OC13C21C=CC2(CC(O)CCC23C)C2C(=O)OC(=O)C21 (configuration not stated) | -1% | 98% (active) | 99.4% (active) | 4% | 97% (active) | 91.5% (active) | 2% | 99% (active) | 99.3% (active) | 3% | 98% (active) | 99.6% (active) | 2% | 98% (active) | 95.7% (active) | 23% | 99% (active) | 99.2% (active)
c1cc(Nc2ccc(Nc3ccc(CN4CCCCC4)cc3)cc2)ccc1CN1CCCCC1 | 39% | 98% (active) | 81.8% (active) | 31% | 99% (active) | 89.8% (active) | 66% | 99% (active) | 90.9% (active) | 54% | 99% (active) | 83.2% (active) | 63% | 99% (active) | 89.2% (active) | 36% | 98% (active) | 87.5% (active)
Cc1ccc(C(=O)CC(O)(C(F)(F)F)C(F)(F)F)cc1[N+](=O)[O-] | 17% | 95% (active) | 88.9% (active) | -17% | 97% (active) | 90% (active) | 3% | 45% | 92.2% (active) | 25% | 94% (active) | 89.5% (active) | 5% | 96% (active) | 90.5% (active) | 9% | 97% (active) | 87.4% (active)
COc1ccc2c(c1)CC[C@@H]1C2CC[C@]2(C)OC(=O)CCC12 (some centres not stated) | -23% | 98% (active) | 73.1% (active) | -5% | 89% (active) | 66.8% | -15% | 93% (active) | 77.1% (active) | -4% | 92% (active) | 67.3% | -31% | 97% (active) | 72.7% (active) | 12% | 97% (active) | 71.7% (active)
O=[N+]([O-])c1cccc(S(=O)(=O)Nc2cccc3ccccc23)c1 | 4% | 97% (active) | 99% (active) | 1% | 98% (active) | 99.2% (active) | 2% | 97% (active) | 99.2% (active) | 4% | 98% (active) | 99.2% (active) | 1% | 97% (active) | 99.2% (active) | -3% | 97% (active) | 98.7% (active)
CC/C(=C(\CC)c1ccc(O)c(CN(CCO)CCO)c1)c1ccc(O)cc1 | -3% | 11% | 36.9% | -1% | 5% | 22.2% | -2% | 28% | 69.2% | 0% | -1% | 0.6% | -5% | 25% | 12.5% | -2% | 33% | 73.6% (active)
O=C(O)/C(Cl)=C(\Cl)C(=O)Nc1c(Cl)cccc1Cl | -9% | 7% | 19.1% | -3% | -7% | 51.1% | -13% | 6% | 38.2% | 1% | 5% | 36.4% | 3% | 2% | 29.2% | 19% | 2% | 16.1%
CCOC(=O)Cn1c(=O)c2nc(SC)sc2n(-c2ccc(C)cc2)c1=S | -3% | -1% | -4.9% | -1% | -10% | -6.25% | 0% | 6% | 27.1% | 14% | 17% | 34% | 1% | 9% | -10.4% | 2% | 12% | -19%
COc1ccc(CSC(=S)Nc2ccc(SC)c(Cl)c2)cc1 | 50% | 90% (active) | 96.4% (active) | 23% | 96% (active) | 98.1% (active) | 62% | 94% (active) | 97% (active) | -10% | 88% (active) | 94.5% (active) | 16% | 97% (active) | 97% (active) | 65% | 94% (active) | 97.9% (active)
Nc1ccccc1[S][Sn]([c]1ccccc1)([c]1ccccc1)[c]1ccccc1 | 99% (active) | 98% (active) | 98.5% (active) | 99% (active) | 98% (active) | 98.5% (active) | 99% (active) | 99% (active) | 98.5% (active) | 98% (active) | 98% (active) | 98% (active) | 97% (active) | 99% (active) | 98.3% (active) | 99% (active) | 99% (active) | 98.3% (active)
